# Pf growth 48h = inhibits P. falciparum growth in the first generation, 48 h | 5.9% of 310,000 active | P. falciparum luciferase growth in erythrocytes, 48 h | Potency, µM (doses to about 28.7 µM), for the others: at the highest dose activity change, negative = inhibition, most hits filed as inhibitors; active means well fitted inhibition curve with a large enough effect; inconclusive means small, poorly fitted or top-dose-only effect, or another doubt; inactive means no such curve, though single readings can be large or run the other way; further: potency means the concentration at half of the fitted maximal effect; on the % scale 0 is the no-effect control and ±100 the full control effect
#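 Luciferase-expressing parasites in RBCs, 2% Hct / 0.1% parasitemia final; RPMI 1640 + 0.5% Albumax; 37 C, 5% CO2, one generation; luminescence read-out, lower signal = inhibition.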
# SARS PLP yeast = inhibitors of SARS-CoV papain-like protease in yeast. S. cerevisiae expressing SARS-CoV PLpro, growth rescue. Potency, µM (highest dose often 32.9 µM), for the others: at the highest dose activity, positive = growth rescue, most hits filed as activators. 0.19% of 330,000 active. AID 485353; further: potency means the concentration at half of the fitted maximal effect; 0% is about no effect; nearly all actives have a fitted effect of over 55% in size
# NS1 function inh = blocks influenza NS1 protein function; 0.4% of 270,000 active; Potency, µM (highest dose often 46.1 µM), for the others: top-dose activity, positive = more growth; further: potency means the concentration at half of the fitted maximal effect; actives are rising curves; nearly all actives have a fitted effect of over 50% in size
#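 Growth recovery, yeast-based: influenza A NS1 expressed in S. cerevisiae causes slow growth, and suppressors are detected by OD600. The parent strain without NS1 is used as positive control.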
# Shiga inhibitor = Shiga toxin inhibition; Vero cells, Shiga toxin protein synthesis inhibition reporter; inhibition, % at 38.7 µM; 9.2% of 290,000 active; in the data active means inhibition mostly above about 28%, no sharp cut-off; inactive means mostly below about 43%; further: 0% is about no effect
# Cycloheximide cs = counter-screen for Shiga toxin inhibitors: cycloheximide protein synthesis inhibition; 12% of 300,000 active; max response, %; cell reporter, cycloheximide protein synthesis inhibition counterscreen; in the data active means max response mostly above about 13%, no sharp cut-off; inactive means mostly below about 14%; further: read at 38.3 µM for the half of the compounds with a filed dose; 0% is about no effect
# Pf growth 96h = P. falciparum growth inhibition at 96 hours; P. falciparum luciferase reporter growth, 96 h; Potency, µM (doses to about 28.7 µM), for the others: at the top dose activity change, negative = inhibition, usual class: inhibitors; 6.9% of 320,000 active; AID 504834; active means well fitted inhibition curve with a large enough effect; inconclusive means small, poorly fitted or top-dose-only effect, or another doubt; inactive means no such curve, though single readings can be large or run the other way; further: potency means the concentration at half of the fitted maximal effect; on the % scale 0 is the no-effect control and ±100 the full control effect
#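 96 h incubation, 37 C, 5% CO2, of luciferase-reporter P. falciparum-infected RBCs (2% hematocrit, 0.05% parasitemia final) with test compounds; endpoint luminescence.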
# The depositor's hits bear a star; i = inactive; ? = inconclusive; · = no result shown. In the library only some 21% were active in any assay of this set; here they are far more common. Unless noted, the call rests on the fitted dose curve.
SMILES,Pf growth 48h,SARS PLP yeast,NS1 function inh,Shiga inhibitor,Cycloheximide cs,Pf growth 96h
CCOC(=O)c1cc(S(=O)(=O)N(C)Cc2ccccc2)cn1C,11%,-6%,-11%,-1,1,?
O=C(CCC(=O)c1cccs1)OCC(=O)c1ccccc1F,23%,5%,·,·,·,?
Cc1ccc(CSC(N)=Nc2ccccc2)cc1C,·,·,-3%,·,·,·
CCn1cc(C(=O)N[C@@H](CCSC)C(=O)NCCCO)c(=O)c2cc3c(cc21)OCO3,?,2%,4%,-6,-3,?
CC(C)(C)NC(=O)COc1ccc2oc3c(c2c1)CCCC3,?,-2%,-13%,60,18*,?
O=C1NC(=O)N(c2ccc(F)cc2)C(=O)/C1=C/c1ccsc1,17%,1%,·,-2,-1,0%
Cc1cccc(C(=O)O/N=C2\CCS(=O)(=O)c3sccc32)c1,?,9%,3%,-5,16,?
CCOc1ccc(NC(=O)c2ccc(N)cc2)cc1,129%,-42%,-6%,25*,12*,94%
CC(C)Sc1ccc([N+](=O)[O-])cc1C(=O)Nc1ccncc1,?,-1%,-1%,-1,5,1.2µM*
Cc1ccc(CN(C)CC(=O)Nc2ccc3c(c2)CCC3)cc1,7%,0%,-3%,-2,-3,31%
O=C(C1CCN(S(=O)(=O)c2cccc3cccnc23)CC1)N1CCN(C2CCCCC2)CC1,?,8%,-15%,-9,10,15%
Cc1ccc(S(=O)(=O)N2CCN(CC(=O)NCC3(N4CCOCC4)CCCCC3)CC2)cc1,-26%,4%,·,·,·,-9%
CCCCC/C=C\CC(O)/C=C/c1cccc(CC(O)CCCCO)n1 (stereo not given),·,·,-10%,·,·,·
CC(=O)c1ccc(NC(=O)CNCc2cccs2)cc1,·,0%,0%,52*,54*,39%
COc1cc(S(=O)(=O)N2CCN(C(=O)c3ccccc3F)CC2)c(OC)cc1NC(C)=O,?,16%,3%,-19,12,?
COc1ccc(Nc2nnc(SCC(=O)N3CC(=O)Nc4ccccc43)s2)cc1,?,0%,-13%,2,-1,2.3µM*
Cc1cccc(Nc2nc(N)nc(CCl)n2)c1C,?,4%,5%,59*,53*,1.5µM*
Cc1ccc2oc(-c3ccc(NC(=O)CC(C)C)cc3)nc2c1,152%,-4%,0%,143*,34*,132%
COc1ccc(OC)c(NC(=O)CNC(c2ccccc2)c2ccccc2)c1,12µM*,0%,-32%,18,5,9.3µM*
COc1ccc(CCN(C)C(=S)NC(=O)c2ccc(F)cc2Cl)cc1OC,-9%,9%,·,-13,15,-26%
O=C(CSc1ncn(-c2ccccc2)n1)Nc1nc2ccccc2s1,16%,-4%,-40%,11,6,141%
COc1ccc(-c2[nH]ncc2CN(CC2CCC(=O)N2)C(C)C)cc1F (stereo not given),4%,1%,2%,-5,-3,8.3µM*
CC(C)N(c1ccccc1)c1ccc(NC(=S)NCCN(C)C)cc1,-23%,1%,·,-8,-7,0%
O=C(OCc1c(Cl)cccc1Cl)c1ccncc1,?,-22%,-10%,-9,-2,12µM*
O=C(Nc1ccc(-c2nc3ccccc3s2)c(OC(=O)c2ccccc2)c1)c1ccccc1,135%,-9%,20%,26,30*,3%
SMILES,Pf growth 48h,SARS PLP yeast,NS1 function inh,Shiga inhibitor,Cycloheximide cs,Pf growth 96h
Cc1cc(O)ccc1Nc1nc(-c2cccnc2)cs1,200%,-4%,4%,51*,31*,?
c1ccc(CSc2ccc(-c3cccs3)nn2)nc1,200%,2%,·,51*,44*,?
CC(=NCCN1CCN(C(=S)Nc2ccccc2)CC1)C1=C(O)CC(C)(C)CC1=O,?,0%,-4%,-6,-4,?
CC(C)N(CC#CC(O)(c1ccccc1)c1ccccc1)CCO,-11%,6%,3%,-6,-3,2.3µM*
O=C(CSc1ncnc2c1cnn2-c1ccccc1)Nc1ccccc1,27%,-1%,-16%,-6,-3,-4%
O=C(Nc1ccc(Cl)c(C(F)(F)F)c1)C(=O)N1CCCCC1,81%,-29%,-4%,61,27*,?
COc1ccc(OC)c(CCNC(=O)CCCC(=O)n2ncc3cc(C)ccc32)c1,-17%,-1%,-21%,7,6,5%
CC(=O)Nc1ccc(SC(C)C(=O)NC2CCCC2)cc1 (stereo not given),13%,10%,6%,-12,-6,4%
Cc1cc(C)nc(SCC(N)=O)n1,10%,1%,-4%,5,-4,9%
Cc1cc(C)c(S(=O)(=O)Nc2ccccc2-c2ccccc2)c(C)c1,?,-63%,-20%,12,8,164%
CCC(C)(C)n1nnnc1C(c1cc2cc3c(cc2[nH]c1=O)OCO3)N1CCCCC1 (stereo not given),?,-3%,-8%,47,-3,0%
O=C(Nc1ccc(F)cc1)c1ccc(C(=O)N2CCOCC2)cc1,-18%,7%,·,·,·,52%
COc1cccc(C2=NOC(C(=O)Nc3ccc(OC)c(OC)c3)C2)c1 (stereo not given),0%,3%,-70%,7,17*,?
Cc1nn(C(C)(C)C)c(N)c1-c1ccccc1,1%,-8%,12%,10,14,8%
Cn1cc([N+](=O)[O-])c(C(=O)NCc2ccccc2)n1,6%,0%,3%,1,-1,17%
O=C1C(C=NCc2ccco2)=C(O)c2ccccc21,78%,1%,-11%,79*,25*,207%
Cn1c(CO)cnc1SCC(=O)c1ccc(F)cc1,58%,1%,-2%,75*,24*,34%
Cc1nn(-c2ccccc2)c2nc(C(Cl)(Cl)Cl)[nH]c(=O)c12,-27%,-1%,-3%,-14,1,-16%
Cn1cc(-c2nc3ccccc3[nH]2)c2ccccc21,?,-11%,-58%,87*,36*,16%
Cc1ccc2nc(Cl)c(/C=N/NC(=O)[C@H]3C[C@@H]3c3ccccc3)cc2c1,?,-17%,9%,19,9,2.1µM*
Nc1cc(C(=O)c2cccs2)ccc1Cl,·,4%,-3%,34,17*,?
C/C(CC(=O)Nc1ccc(Cl)cc1Cl)=N\NC(=O)c1cnccn1,11%,-2%,10%,59*,32*,21%

# From PubChem
